D2 ag-1 – agonists of human D2 dopamine receptor (beta-arrestin). P14416. DiscoveRx PathHunter D2 beta-arrestin, luminescence, 90 min; 100% = 57 uM dopamine signal. activation, % (no concentration beside the values). hit rate 0.084% among 360,000. AID 624465; in the data active means activation above about 40%; inconclusive means between about 15% and that limit
Target sequence (P14416 whole entry, looked up): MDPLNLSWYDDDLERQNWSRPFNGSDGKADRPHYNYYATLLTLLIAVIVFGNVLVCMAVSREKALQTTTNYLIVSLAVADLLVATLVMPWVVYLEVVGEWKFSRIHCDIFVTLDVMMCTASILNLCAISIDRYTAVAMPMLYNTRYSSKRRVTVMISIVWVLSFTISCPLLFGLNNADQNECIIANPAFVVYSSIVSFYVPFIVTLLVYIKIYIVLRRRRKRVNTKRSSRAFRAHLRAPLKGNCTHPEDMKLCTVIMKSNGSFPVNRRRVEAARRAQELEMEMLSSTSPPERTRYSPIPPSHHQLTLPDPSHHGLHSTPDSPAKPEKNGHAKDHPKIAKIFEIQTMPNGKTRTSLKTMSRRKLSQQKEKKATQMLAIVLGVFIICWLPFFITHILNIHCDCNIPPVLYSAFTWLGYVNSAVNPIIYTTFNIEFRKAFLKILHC
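Agonist mode: compounds alone added to overnight-plated D2 PathHunter cells for 90 min at 37 C, with 57 uM final dopamine (EC100) defining full response. Beta-arrestin recruitment detected by chemiluminescent reagent, read after 1 h at ambient temperature.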
D2 antag – antagonists of human D2 dopamine receptor. AID 485344. inhibition, % at 10 µM. HEK293 TREx D2 cells, calcium flux, dopamine EC80. P14416. hit rate 2% among 340,000; in the data active means inhibition above about 30%; inactive means below that, where a call was filed
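Inhibition of EC80 dopamine-driven calcium flux, recorded kinetically, defines activity here; cells are a tetracycline-induced HEK293 T-REx line expressing force-coupled D2.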
D2 PAM-1 – human D2 receptor positive allosteric modulation. P14416. DiscoveRx D2 beta-arrestin cells, luminescence, 90 min; 100% = 57 uM dopamine signal. AID 624464. potentiation, % (concentration not given with the values). hit rate 0.23% among 360,000; in the data active means potentiation above about 50%; inconclusive means mostly about 30% to 49%
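PathHunter D2 cells, attached overnight at 37 deg C, received compound in DMSO plus dopamine at EC20 (50 nM final) for 90 min at 37 deg C. Beta-arrestin recruitment was read as luminescence after 1 h with detection reagent at ambient temperature.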
D2 PAM-2 – D2 dopamine receptor (human) potentiation; P14416; HEK293 T-REx D2, calcium flux, EC20 dopamine potentiation; potentiation, % at 10 µM; hit rate 0.34% among 340,000; AID 485347;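 active means potentiation over 3 SD above the plate norm, cut at about 30% in these data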
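Cells plated with tetracycline inducer and held overnight at 30 C; calcium dye loaded 30–90 min at room temperature; baseline taken, compound added and read 180 s; EC20 dopamine then added and read 180 s.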
D2 ag-2 – activates the human D2 dopamine receptor; HEK293 T-REx D2 cells, calcium flux agonist mode; activation, % at 2 µM; hit rate 0.53% among 340,000; AID 485358;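 active means activation over 3 SD above normal in the single-dose calcium agonist read, cut at about 30% in these data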
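Calcium-flux readout, 1 cycle/sec over 180 s following compound pin transfer, in inducible HEK293 Trex D2 cells (force-coupled); dopamine controls included. Positive calcium responses during this window marked compounds as potential agonists.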
Each line names hits and unclear results; the compound was inactive in the other large screens; ! = not active in a repeat. Shown are actives, neighbours in structure and some others; about 2.4% of the full set was active somewhere.

COC(=O)c1cncn1C(C)c1ccccc1 (stereo unspecified)	none
COc1ccccc1N1CCN(Cc2cnc(-c3ccccc3)[nH]2)CC1	D2 antag 57
Cc1ccc(-c2nc(CN3C(=O)CN=C(c4ccccc4Cl)c4cc(Cl)ccc43)c(C)o2)cc1	none (no result: D2 ag-1, D2 antag, D2 PAM-1)
Fc1ccc(CNCCc2c[nH]c3ccccc23)cc1	none
O=C1NC(=O)N(Cc2ccco2)C(=O)/C1=C/C=C/c1ccco1	D2 antag 34.4
CC1([N+](=O)[O-])COP(=O)(NC2CC2)OC1 (stereo unspecified)	none (no result: D2 antag, D2 PAM-2, D2 ag-2)
CC[C@@H](CO)NC(=O)[C@@H]1C=C2c3cccc4[nH]cc(c34)C[C@H]2N(C)C1	D2 ag-1 41.8, D2 PAM-1 inconclusive (no result: D2 antag, D2 PAM-2, D2 ag-2)
O=C(CNC(=O)c1cccc(Cl)c1)Nc1ccc(Br)cc1C(=O)c1ccccc1	none
CCCN1CCc2cccc3c2[C@H]1Cc1ccc(O)c(O)c1-3	D2 ag-1 121.2, D2 PAM-1 135.6 (no result: D2 antag, D2 PAM-2, D2 ag-2)
COc1ccccc1N1CCN(Cc2ccccc2F)CC1	D2 antag 81
CCn1cc(C(=O)O)c(=O)c2ccc(C)nc21	D2 antag 40.7!
Cc1cccc(N2CCN(Cc3ccc4c(c3)OCO4)CC2)c1C	D2 antag 66.2
c1ccc(N2[C@@H]3CC[C@H]2c2ccccc2C3)cc1	none (no result: D2 antag, D2 PAM-2, D2 ag-2)
Nc1ccc(N2CCN(Cc3ccccc3Cl)CC2)c(Cl)c1	none
Fc1ccc(N2Cc3ccccc3-n3nncc3C2)cc1	none (no result: D2 antag, D2 PAM-2, D2 ag-2)
COC(=O)C1=C(c2ccccc2OCc2ccccc2)C[C@@H]2CC[C@H]1N2C(=O)NCc1ccc([N+](=O)[O-])cc1	none
O=C(c1ccc2nc3ccc(Cl)cc3c(=O)n2c1)N1CCC2(CC1)OCCO2	none (no result: D2 antag, D2 PAM-2, D2 ag-2)
CCc1ccc(-n2nc(C)c3c2NC(=O)CSC3c2ccc(OC)cc2OC)cc1 (stereo unspecified)	none (no result: D2 ag-1, D2 antag, D2 PAM-1)
COc1cc2c(cc1OC)C1C(=O)c3ccc4c(c3OC1CO2)CC(C(C)C)O4 (stereo unspecified)	none (no result: D2 antag, D2 PAM-2, D2 ag-2)
Cc1ccc(OC(=O)N(C)C[C@H]2OCc3cnnn3CCCC(=O)N([C@@H](C)CO)C[C@H]2C)cc1	none (no result: D2 antag, D2 PAM-2, D2 ag-2)
CCCCC1(CN2CCCC2=O)C(=O)NC(=O)NC1=O	D2 antag 45
O=C(CNC(=O)c1ccc(Cl)cc1)Nc1ccc(Br)cc1C(=O)c1ccccc1	D2 antag 34.4
Cc1ncoc1C(=O)NCC1=C(c2ccc3ccccc3c2)C[C@@H]2CC[C@H]1N2Cc1ccco1	none (no result: D2 antag, D2 PAM-2, D2 ag-2)
O=C(c1ccco1)c1cn(Cc2ccc(Cl)cc2)c2ccccc12	D2 antag 30.7
CN1CCN(c2c(F)cc([N+](=O)[O-])c(N)c2Br)CC1	D2 antag 35.1
CCN1CC=C(c2c[nH]c3ccccc23)CC1	D2 antag 82.7
CC(C)Oc1ccc(CCN)cc1Cl	none
CN1C(=O)C[N+]([O-])=C(c2ccccc2)c2cc(Cl)ccc21	none (no result: D2 antag, D2 PAM-2, D2 ag-2)
Cc1cccc(C2CC(=O)Oc3c2c(=O)oc2ccccc32)c1 (stereo unspecified)	none (no result: D2 ag-1, D2 antag, D2 PAM-1, D2 ag-2)
CC(=O)OC(C)(C)/C=C/C(=O)[C@](C)(O)C1[C@H](O)C[C@@]2(C)C3CC=C4C(C[C@H](O)C(=O)C4(C)C)[C@]3(C)C(=O)C[C@]12C (stereo partly specified)	none (no result: D2 antag, D2 PAM-2, D2 ag-2)
Cc1ccc(OCC(=O)Nc2ccc(Cl)cc2C(=O)c2ccccc2)cc1C	none (no result: D2 ag-1, D2 antag, D2 PAM-1, D2 ag-2)
COc1ccccc1-n1c(-c2ccccc2)nc2ccccc2c1=O	D2 antag 39.8
COc1ccc(CN2CCN(Cc3ccccc3F)CC2)cc1	D2 antag 30.7
Cc1[nH]c2ccccc2c1C(=O)CN1CC=C(c2ccccc2)CC1	none
CC1CCC2C(C)C(=O)OC3OC4(C)CCC1C32OO4 (stereo unspecified)	D2 ag-1 inconclusive, D2 PAM-1 62.4
Cc1cc(O)c2c(c1)C(=O)C13C(=C2O)C(=O)[C@H]2[C@@H](O)[C@@H]1[C@H]1[C@H](O)[C@@H]3C(=O)C3=C(O)c4c(O)cc(C)cc4C(=O)C312 (stereo partly specified)	none
CSCCC(c1nnnn1C1CCCCC1)N1CCC2(CC1)C(=O)NCN2c1ccccc1 (stereo unspecified)	none (no result: D2 antag, D2 PAM-2, D2 ag-2)
O=C(Nc1ccc2c(c1)OCO2)c1cccn(Cc2ccccc2)c1=O	none (no result: D2 ag-1, D2 antag, D2 PAM-1, D2 ag-2)
Cc1ccc(S(=O)(=O)N(C)N=O)cc1	none
Fc1cccc(-c2ccc3c(c2)CN(c2cccc(Cl)c2)Cc2cnnn2-3)c1	none (no result: D2 antag, D2 PAM-2, D2 ag-2)
ON1C2CCCCC2N(O)C1c1ccccc1F (stereo unspecified)	D2 antag 50.0
C[C@H]1CCC[C@H](O)CCCCCc2cc(O)cc(O)c2C(=O)O1	D2 antag 32.4
CN1C(=O)N(C)C(=O)C2(Cc3ccccc3N3CCCC32)C1=O (stereo unspecified)	none
COc1ccccc1N1CCN(Cc2ccc3c(c2)OCO3)CC1	none (no result: D2 antag, D2 PAM-2, D2 ag-2)
O=C1CN=C(c2ccccc2)c2cc(Cl)ccc2N1	none (no result: D2 antag, D2 PAM-2, D2 ag-2)
COc1ccccc1N=Cc1c(O)n(C)c(=O)n(C)c1=O	D2 antag 34.9
COc1ccccc1N1CCN(Cc2ccccc2Cl)CC1	D2 antag 79
CC(C)(C)c1ccc(C(=O)C2CCCN(C3CCC3)C2)cc1 (stereo unspecified)	D2 antag 37.5
COc1ccccc1N1CCN(CCc2ccccc2)CC1	D2 antag 73
Cc1ccccc1C1=NCC(=S)Nc2ccc(Cl)cc21	D2 antag 40.7
CCOC(=O)c1cncn1C(C)c1ccccc1 (stereo unspecified)	D2 antag 34.7
Cc1cccc(-n2c(/C=C/c3c[nH]c4ccccc34)nc3ccccc3c2=O)c1	none (no result: D2 ag-1, D2 antag, D2 PAM-1, D2 ag-2)
C/C(=N\Nc1ccccc1)c1c(O)n(Cc2ccccc2)c(=O)[nH]c1=O	D2 PAM-1 56.8
CSc1ccc(CN2CCN(Cc3ccccc3Cl)CC2)cc1	D2 antag 69.5
O=C(O)C(Br)CBr (stereo unspecified)	none
CC(=O)N1CN2CN(C1)CN(C(C)=O)C2	D2 PAM-2 34.3
COc1ccccc1OCCCn1cc(C(=O)c2ccco2)c2ccccc21	none
CNc1ccc2oc(C[C@H]3O[C@@]4(CC[C@H]3C)O[C@H]([C@H](C)C(=O)c3ccc[nH]3)[C@H](C)C[C@H]4C)nc2c1C(=O)O	D2 antag 62.5, D2 ag-2 95.6
CCCCOc1ccc(CCN)cc1Cl	D2 antag 42
c1ccc(-c2ccc(CN3Cc4ccccc4-n4nncc4C3)cc2)cc1	none (no result: D2 antag, D2 PAM-2, D2 ag-2)
O=c1[nH]c2ccccc2n1C1CCN(C(CCc2ccccc2)c2nnnn2Cc2ccccc2)CC1 (stereo unspecified)	D2 PAM-1 51.9 (no result: D2 antag, D2 PAM-2, D2 ag-2)
COc1ccccc1N1CCN(Cc2cccc(Br)c2)CC1	D2 antag 75.8
CN1CCN(c2ccc(N)cc2Cl)CC1	D2 antag 45.9
CC(C)(C)N1CC(C(=O)c2ccccc2)C1c1ccccc1 (stereo unspecified)	none (no result: D2 antag, D2 PAM-2, D2 ag-2)

High-throughput results as filed in PubChem BioAssay.
